Test results as given in PubChem BioAssay (NCI).
Compounds without any hit were thinned out: in the full panel of roughly 83,000, 20% have a hit.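 Activity criterion: percent growth below 10, measured after cells in 96-well plates were exposed to a single compound concentration for 48 hours.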 Values without a mark were called inactive. The source made the active and inactive calls.

Assays:
Experiment in all cases: NCI-60 one-dose screen, 48 h (100 = growth as untreated, 0 = no growth, -100 = all killed)
Conditions in all cases: 10 µM unless noted
NCI-H23 lung = tested on: NCI-H23 lung
NCI-H226 lung = tested on: NCI-H226 lung
NCI-H322M lung = tested on: NCI-H322M lung
HOP-62 NSCLC = tested on: HOP-62 NSCLC
NCI-H460 lung = tested on: NCI-H460 lung
HOP-92 NSCLC = tested on: HOP-92 NSCLC
NCI-H522 lung = tested on: NCI-H522 lung
A549/ATCC NSCLC = tested on: A549/ATCC NSCLC
786-0 renal = tested on: 786-0 renal
COLO 205 colon = tested on: COLO 205 colon
DU-145 prostate = tested on: DU-145 prostate
K-562 leukemia = tested on: K-562 leukemia
MALME-3M melanoma = tested on: MALME-3M melanoma
MDA-MB-231 breast = tested on: MDA-MB-231 breast
RXF 393 renal = tested on: RXF 393 renal
SF-268 CNS = tested on: SF-268 CNS
SF-295 CNS = tested on: SF-295 CNS
SF-539 CNS = tested on: SF-539 CNS
UACC-257 melanoma = tested on: UACC-257 melanoma
M14 melanoma = tested on: M14 melanoma

Row | Structure (SMILES) | growth (NCI-H23 lung) | growth (NCI-H226 lung) | growth (NCI-H322M lung) | growth (HOP-62 NSCLC) | growth (NCI-H460 lung) | growth (HOP-92 NSCLC) | growth (NCI-H522 lung) | growth (A549/ATCC NSCLC) | growth (786-0 renal) | growth (COLO 205 colon) | growth (DU-145 prostate) | growth (K-562 leukemia) | growth (MALME-3M melanoma) | growth (MDA-MB-231 breast) | growth (RXF 393 renal) | growth (SF-268 CNS) | growth (SF-295 CNS) | growth (SF-539 CNS) | growth (UACC-257 melanoma) | growth (M14 melanoma)
1 | Cc1ccc2c(c1)C(=O)/C(=C/c1cccc(OCC(=O)c3ccc(Cl)cc3)c1)CS2 | 79% | 91.6% | 72.9% | 105% | 98.8% | 61.5% | 46.8% | 103% | 103% | 111% | 108% | 29.2% | 95.9% | 61.9% | 4.49% (active) | 108% | 125% | 112% | 120% | 107%
2 | COc1cccc(-c2nc3sccn3c2-c2ccnc(NCCCNS(=O)(=O)c3c(Cl)cccc3Cl)c2)c1 | 60.3% | 51.8% | 90.5% | 85.6% | 67.4% | 49.6% | 60.6% | 60.3% | 70.4% | 55.9% | 66.1% | 30.9% | 73.2% | 87.8% | 74.7% | 68.4% | 50.9% | 95% | 95.2% | 60.5%
3 | Cn1cc(-c2nonc2-c2cn(C)c3ccc(F)cc23)c2ccccc21 | 23.2% | 5.33% (active) | 40.2% | 33.1% | 7.52% (active) | 54.6% | -8.4% (active) | 24.5% | 34.3% | 5.23% (active) | 13.6% | 9.9% (active) | 54.1% | 25.6% | -13.4% (active) | 43.3% | 26% | -25.4% (active) | 60.6% | 18.6%
4 | O=C(COc1cccc(/C=C2\CSc3ccccc3C2=O)c1)Nc1nccs1 | 19.7% | 104% | 98.7% | 88.1% | 91.5% | -52% (active) | -60.3% (active) | 95.1% | 101% | 113% | 106% | -58.1% (active) | 16.9% | 80.6% | 71% | 43.5% | 115% | 75.3% | 86% | 39.1%
5 | CCC(=O)c1ccc(Cl)s1 | 104% | 103% | 134% | 109% | 99% | 102% | 93.7% | 98.7% | 105% | 101% | 111% | 109% | 115% | 106% | 115% | 94.8% | 113% | 114% | 104% | 103%
6 | COc1ccc(C2CC(c3ccc4ccccc4c3)=NN2/C=C2\SC(=S)N(NC(=O)Cc3ccccc3Nc3c(Cl)cccc3Cl)C2=O)cc1 (stereo not given) | 40.5% | 45.9% | 42.8% | 23.7% | 9.42% (active) | 38.5% | -15.4% (active) | 23.6% | 13.8% | 55.6% | 12.2% | 10.6% | 52.9% | 41% | -8.96% (active) | 34.6% | 14.1% | -16.9% (active) | 56.2% | -25.1% (active)
7 | O=C(Nc1ccc(Cl)cc1)c1cc2cc(F)ccc2cc1O | 7.14% (active) | 7.16% (active) | 18.7% | 12.1% | 7.11% (active) | -11.4% (active) | -0.904% (active) | 6.09% (active) | 15.7% | 69.5% | 26.7% | 11.5% | -3.12% (active) | -23.4% (active) | 13.6% | 23.6% | 31.2% | 17.7% | -23.8% (active) | 15.9%
8 | Cc1nc(/N=C(\N)NC(=O)Nc2cccc([N+](=O)[O-])c2)sc1C | 81.8% | 90.5% | 93.7% | 83.3% | 90.5% | 84.1% | 49.2% | 89.1% | 90.5% | 90.6% | 89.8% | 14.3% | 78.2% | 98.8% | 91.4% | 92.9% | 83.3% | 78.4% | 88.5% | 57.1%
9 | N#CCCN=Nc1c(O)[nH]c2ccc(F)cc12 | 96.3% | 96.1% | 103% | 98.6% | 101% | 101% | 85% | 111% | 94.1% | 118% | 106% | 119% | 99.2% | 102% | 103% | 96.5% | 101% | 105% | 118% | 98%
10 | N#Cc1cnn(-c2nc3c(Cl)cccc3s2)c1N | 82.6% | 76.2% | 95% | 81.3% | 73.4% | 38.8% | 67.7% | 83.6% | 89.4% | 92.3% | 96% | 92.8% | 85.9% | 60.6% | 92.7% | 87% | 82.3% | 82.2% | 102% | 96.1%
11 | COc1ccc(C(=S)N2CCN(c3cccc(Cl)c3)CC2)cc1 | 101% | 113% | 98.3% | 98.5% | 96.7% | 94.6% | 108% | 91.7% | 97.1% | 141% | 121% | 119% | 138% | 101% | 160% | 102% | 111% | 92.2% | -2.46% (active) | 101%
12 | Cc1ccc(NC(=O)C2CCC(CN3CCN(C)CC3)CC2)cc1Nc1nccc(-c2cccnc2)n1 (stereo not given) | 96.1% | 99.8% | 95.9% | 105% | 101% | 85.5% | 129% | 114% | 98.7% | 94.4% | 100% | 58.3% | 104% | 101% | 96% | 100% | 101% | 63.4% | 115% | 98.8%
13 | Cc1cc(C)c2nc3nc(C)cc(C)c3c(N)c2c1 | 47.6% | 23.2% | 40.9% | 33.8% | -2.37% (active) | -1.87% (active) | 39% | 19.9% | 28.4% | 16.2% | 15.5% | 10% (active) | 24% | 30.2% | 42.5% | 19.7% | 29.6% | 14.1% | 40.2% | 34.1%
14 | COc1cc(-c2nc3cc(Cl)c(Cl)cc3[nH]2)ccc1OCC(=O)N=Nc1c(O)[nH]c2ccccc12 | -81.1% (active) | -27.2% (active) | -40.7% (active) | -60.2% (active) | -68% (active) | -67.2% (active) | -64.3% (active) | 4.16% (active) | -82.6% (active) | -78% (active) | -69.9% (active) | -32.4% (active) | -94% (active) | -82.2% (active) | -75.9% (active) | -34.9% (active) | -87.5% (active) | -87.3% (active) | -60.2% (active) | -76.1% (active)
15 | O=C1/C(=C/C(Cl)=C/c2ccccc2)SC(=S)N1CCc1ccc(O)cc1 | -18.1% (active) | 55.7% | 44% | -6.2% (active) | 0.138% (active) | -1.85% (active) | -7.91% (active) | -5.56% (active) | -47% (active) | -9.3% (active) | 15.8% | 5.68% (active) | -2.34% (active) | 27.3% | -46.1% (active) | 19.8% | 4.96% (active) | 3.33% (active) | 17.4% | -12.7% (active)
